CtBP-E1A blk – CtBP/E1A binding inhibition; AlphaScreen GST-E1A/His-CtBP binding, 1536-well; hits give low values; activity change, % (test concentration not listed); actives 0.49% (n = 340,000); AID 651724; in the data active = activity change below about -65%; inconclusive = mostly about -30% to -63%
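Protein mix (5X: 125 nM each GST-E1A, His-CtBP) was incubated with pinned compound 2 h at 37 deg C in dark, in 50 mM Tris pH 8.0 buffer with 300 mM NaCl. Glutathione donor and nickel acceptor beads followed; AlphaScreen signal read after 1 h.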
Six1-Eya2 blk – blocks human Six1 binding to Eya2; AlphaScreen GST-Six1/His-Eya2 binding, biochemical; hits give low values; activity change, % (no concentration beside the values); AID 651725; Q15475+O00167; actives 0.56% (n = 360,000); in the data active = activity change below about -65%; inconclusive = mostly about -30% to -63%
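AlphaScreen with GST-Six1 and His-Eya2 (5X mix: 250 nM and 500 nM), glutathione donor and nickel acceptor beads; buffer 50 mM Tris pH 8.0, 300 mM NaCl, 1 mM TCEP; 1 h at 37 C in the dark.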
Gal4-VP16 FLuc – counter-screen for ROR gamma inhibitors: Gal4-VP16 reporter. Drosophila S2 Gal4-VP16 UAS-luciferase, luminescence, 20 h. actives 3.5% (n = 310,000). Potency, µM (titrated, usually from 53.6 µM), without a hit: at the highest dose activity, negative = inhibition, actives largely listed as inhibitors;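 also: Gal4-VP16 expression switched on by copper sulfate through the metallothionein promoter; potency is read from the fitted curve at half-maximal effect; nearly all actives have a fitted effect of over 50% in size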
PKM2 act – activators of human pyruvate kinase M2 | purified PKM2, Kinase-Glo ATP luminescence, activation; response scale: 0% is enzyme alone, no compound | Potency, µM (titrated, usually from 57.5 µM), inactives show at the top dose activation, usual class: activators | actives 0.34% (n = 260,000) | AID 1631; also: potency is read from the fitted curve at half-maximal effect; nearly all actives have a fitted effect of over 55% in size
Target sequence (P14618 whole entry, looked up): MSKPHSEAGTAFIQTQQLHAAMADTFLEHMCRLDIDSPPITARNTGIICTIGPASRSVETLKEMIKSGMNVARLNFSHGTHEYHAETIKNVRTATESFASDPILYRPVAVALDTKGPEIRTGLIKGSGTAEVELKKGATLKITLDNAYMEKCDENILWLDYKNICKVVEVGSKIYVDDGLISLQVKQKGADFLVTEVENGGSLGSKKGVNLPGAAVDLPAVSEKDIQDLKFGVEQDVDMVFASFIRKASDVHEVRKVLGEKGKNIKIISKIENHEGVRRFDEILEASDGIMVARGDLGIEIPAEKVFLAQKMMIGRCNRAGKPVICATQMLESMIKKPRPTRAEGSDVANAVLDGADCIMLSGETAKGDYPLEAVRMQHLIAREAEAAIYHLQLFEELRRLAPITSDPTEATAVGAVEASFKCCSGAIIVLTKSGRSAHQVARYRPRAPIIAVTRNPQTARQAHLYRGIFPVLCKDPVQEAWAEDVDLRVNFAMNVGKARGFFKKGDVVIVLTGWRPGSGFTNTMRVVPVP
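Purified hPK-M2 (>95%) run at intermediate activity with 0.1 mM ADP and 0.5 mM PEP in 50 mM imidazole pH 7.2, KCl, MgCl2; 1 h room temperature. ATP formed read by Kinase-Glo luminescence; normalized to uninhibited and no-enzyme controls.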
RORgamma inh – inhibitors of mouse ROR gamma transcriptional activity | actives 5.4% (n = 310,000) | P51450 | Potency, µM (series often up to 53.6 µM), for inactives: at the top dose activity change, negative = inhibition, actives largely listed as inhibitors | Drosophila S2 Gal4-RORgamma UAS-luciferase reporter, 20 h | AID 2551; also: potency is read from the fitted curve at half-maximal effect; nearly all actives have a fitted effect of over 60% in size
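A Gal4/UAS one-hybrid system in insect cells: metallothionein-promoter Gal4–ROR gamma fusion plus Photinus luciferase reporter. Copper sulfate 700 uM final, 20 hr ambient incubation, luminescent detection after 10 min with reagent.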
An asterisk follows results filed as active; u = inconclusive; x = no result shown; [ ] = another dose, or the depositor's remark. Rows were chosen to be rich in hits. Some 5.6% of all compounds tested hit in one or more screens of this group. Unless noted, calls follow the shape of the dose curve; as a rule, active = well fitted curve in the direction sought with a large enough effect; inconclusive = small, poorly fitted or top-dose-only effect, or another doubt; inactive = no such curve, though single readings can be large; an effect the other way counts as inactive or inconclusive. % is scaled to controls: 0 for no effect and ±100 for the full control effect.

SMILES | CtBP-E1A blk | Six1-Eya2 blk | Gal4-VP16 FLuc | PKM2 act | RORgamma inh
CCC(=O)c1ccc(OCc2ccccc2)c(OC)c1 | 25 | 24 | 23% | 27% | u
Cc1ccc(NC(=S)Nn2cnnc2)c(C)c1 | x | x | 1% | -9% | -14%
COc1cccc(CN2CCN(CCCc3ccccc3)C(CCO)C2)c1O (stereo not drawn) | 0 | -1 | 4% | -2% | -16%
Cn1c(=O)c([N+](=O)[O-])c(Cl)c2ccccc21 | 1 | -15 | 13µM* | 0% | 10µM*
COc1ccc(/C=C2\SC(=O)N(CCCC(=O)Nc3cc(Cl)ccc3C(=O)O)C2=O)cc1 | -19 | -9 | x | x | x
Cc1ccc(C2=NN(C3=NN=C(N)Cc4ncnn43)C(O)(C(F)(F)F)C2)cc1 (stereo not drawn) | x | u | u | -5% | 8.9µM*
CC(C)(CO)NC(=O)C12CC3CC(CC(Br)(C3)C1)C2 | -8 | -6 | -7% | -1% | 4%
O=C(CSc1nnc(-c2cccnc2)n1Cc1ccco1)N1c2ccccc2Sc2ccccc21 | u | u | u | 21% | 13µM*
CN1C/C(=C/c2cccnc2)C(=O)/C(=C/c2cccnc2)C1 | 23 | 13 | 2.8µM* | -19% | 5.6µM*
Cc1ccccc1NC(=O)CSc1nn2c(=O)c(C)nnc2s1 | -92* | -84* | 4% | 5% | u
CCOC(=O)c1c(C)[nH]c(C(=O)OCC(=O)c2ccc3c(c2)NC(=O)CO3)c1C | 7 | 1 | x | x | x
Cc1c(C(=O)Nc2ccccc2)cnn1-c1ccccc1 | 9 | 11 | x | x | x
Cc1onc(-c2ccccc2)c1C(=O)NNC(=S)NC(=O)/C=C/c1ccccc1 | 2 | -16 | u | 4% | 5.6µM*
Cc1ccc(S(=O)(=O)N2CCOC23CCN(C(=O)C(=O)NCc2ccccc2)CC3)cc1 | 4 | -4 | x | x | x
Cc1cc(Sc2nnc(/N=C/N(C)C)s2)c2ccccc2n1 | x | 5 | u | 11% | 8.9µM*
CC(NC(=O)c1ccccc1)C(=O)NC1=NCCS1 (stereo not drawn) | 9 | 0 | 10% | 0% | 12%
O=C1CC(SCc2nc3ccccc3[nH]2)C(=O)N1c1cccc(F)c1 (stereo not drawn) | -22 | -6 | 14µM* | 4% | 10µM*
CCOc1ccc(N=C2NC(=O)S/C2=C\c2ccc(Cl)cc2)cc1 | -8 | -4 | -4% | -6% | -10%
Cn1ncc2c(=O)[nH]cnc21 | 4 | 1 | 0% | 6% | 10%
Fc1ccc(Nc2ncncc2-c2ccccc2C(F)(F)F)cc1 | x | x | 1% | x | u
COc1ccc2nc3ccccc3nc2c1N | u | u | 16µM* | 7% | u
CCNC(=O)C1CCCN(C(=O)c2ccc(OC)c(OC)c2)CC1 (stereo not drawn) | -3 | 14 | x | x | x
Cc1cc(Sc2nnc(N)s2)c2ccccc2n1 | 3 | 1 | 11µM* | u | 7.9µM*
CCCCCCCOC(=O)C[N+](C)(C)CCOC1CC2CCC1(C)C2(C)C (stereo not drawn) | -23 | -6 | 13µM* | 2% | u
Cc1ccc(CNC(=O)CCS(=O)(=O)c2cc(Br)cc3c2N(C(=O)C2CC2)CC3)o1 | -10 | -12 | -2% | 7.9µM* | 3%
COC(=O)c1ccccc1S(=O)(=O)NNC(=O)Nc1ccccc1 | 0 | 0 | u | x | 11µM*
OC1(CNCc2cn[nH]c2-c2cc3ccccc3o2)CCCCC1 | 22 | -1 | 0% | 6% | -4%
N#Cc1c(N)n(CCNC(=O)c2ccc(Cl)cc2)c2nc3ccccc3nc12 | -9 | -11 | -19% | 28µM* | -26%

Screening data as filed in PubChem BioAssay.
